Results as given in PubChem BioAssay AID504500 (NMMLSC, 2011).
Measured potencies and affinities stand elsewhere. Active and inactive are the calls of the source.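 Rule for the calls: active = compounds whose curve fit is tight, with span above 25% and half-effect concentration below 10 µM; inactive = the rest.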

target: Beta-adrenergic receptor kinase 1 (Homo sapiens) (UniProt P25098); assay: aptamer displacement from bead-bound GRK2 – biochemical, cherry pick 1, bead flow cytometry, dose response (AID 504500); conditions: bead-bound biotinylated GRK2, FAM-aptamer displacement; series mostly up to 33 µM; inhibition of aptamer binding: at the top concentration
Sequence (P25098 whole entry, looked up): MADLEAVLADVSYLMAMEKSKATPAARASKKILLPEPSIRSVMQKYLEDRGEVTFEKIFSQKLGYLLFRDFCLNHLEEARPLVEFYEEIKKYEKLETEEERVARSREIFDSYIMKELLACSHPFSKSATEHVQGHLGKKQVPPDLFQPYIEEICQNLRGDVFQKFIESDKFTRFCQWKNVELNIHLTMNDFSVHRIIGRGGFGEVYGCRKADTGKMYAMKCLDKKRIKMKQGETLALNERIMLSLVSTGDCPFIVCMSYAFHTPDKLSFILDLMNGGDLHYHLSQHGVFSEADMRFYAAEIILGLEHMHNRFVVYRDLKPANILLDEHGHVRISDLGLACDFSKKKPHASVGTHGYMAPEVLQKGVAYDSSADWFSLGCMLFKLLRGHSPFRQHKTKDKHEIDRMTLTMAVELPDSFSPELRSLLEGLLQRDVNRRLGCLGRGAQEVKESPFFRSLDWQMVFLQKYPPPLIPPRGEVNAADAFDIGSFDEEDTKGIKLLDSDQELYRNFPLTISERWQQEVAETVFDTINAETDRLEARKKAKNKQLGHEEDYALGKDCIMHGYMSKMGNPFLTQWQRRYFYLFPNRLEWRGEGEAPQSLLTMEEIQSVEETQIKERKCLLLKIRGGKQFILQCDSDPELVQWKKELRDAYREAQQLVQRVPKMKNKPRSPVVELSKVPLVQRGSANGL

Inhibition of aptamer binding, inactive:
CCN1/C(=C/C=C/c2sc3ccccc3[n+]2CC)Sc2ccccc21 -5.22%, C=C(C)C(=O)Nc1cccc(C2=NOC3(C2)C[C@@H](C(N)=O)N(C(=O)/C=C/CC)C3)c1 (stereo partly specified) 60.9%, CCOC(=O)c1sc(NCc2ccco2)c(-c2nc3ccccc3s2)c1N 8.14%, CCN1/C(=C/c2ccc3cccc(C)c3[n+]2CC)Sc2ccccc21 44.9%, C=C(C)C(=O)Nc1cccc(C2=NOC3(C2)C[C@H](C(N)=O)N(C(=O)CC#N)C3)c1 (stereo partly specified) -8.72%, CC(=O)N1CCCc2cc(S(=O)(=O)CCC(=O)N3CCN(c4cccc(C)c4)C(C)C3)ccc21 (stereo unspecified) -2.62%, CNC(=O)c1[nH]cnc1C(=O)Nc1cccc(Cl)c1 -2.13%, O=C(/C=C/c1ccco1)OCC(=O)N1CCCCC1 3.17%, COCCNC(=O)C/C(C)=N/NC(=O)C(=O)NC1CCCCC1 2.44%, C#CCSc1nc2sc3c(c2c(=O)n1C)CCC3 85.1%, CN(C)c1cccc(C(=O)OCc2cc(=O)oc3cc(O)ccc23)c1 -6.6%, Cc1cccc(CCNC(=O)CCS(=O)(=O)c2ccc(Br)cc2)c1 43.7%, CC(C)C(C(=O)O)N1C(=O)/C(=C/C=C/c2ccco2)SC1=S (stereo unspecified) 27.4%, CCN1/C(=C\c2ccc3ccccc3[n+]2CC)Sc2cc(C)ccc21 63.6%, O=C(CN1CCc2ccccc21)NC(=O)NCc1ccccc1 53.7%, CC1CCN(C(=O)c2[nH]cnc2C(=O)Nc2cccc(Cl)c2)CC1 -9.82%, Cc1cc2ccccc2n1CCNC(=O)C(C)Oc1ccccc1 (stereo unspecified) 63.4%, O=C(CCS(=O)(=O)c1ccc(Br)cc1)NCc1cccs1 78.5%, O=C(CCS(=O)(=O)c1ccc(Br)cc1)NCCc1ccccc1 76.5%, C=C(C)C(=O)Nc1cccc(C2=NOC3(C2)C[C@@H](C(N)=O)N(C(=O)C(=C)C)C3)c1 (stereo partly specified) 60.3%, O=C(CCS(=O)(=O)c1ccc(Br)cc1)NCCc1ccc(Cl)cc1 87.3%, C=C(C)C(=O)Nc1cccc(C2=NOC3(C2)C[C@@H](C(N)=O)N(C(=O)/C=C/C=C/C)C3)c1 (stereo partly specified) 84.2%, CC(=O)N1CCN(Cc2nc3cc(Cl)ccc3c(=O)[nH]2)CC1 59.3%, CCc1ccccc1NC(=O)CCS(=O)(=O)c1ccc(Br)cc1 55.8%, CCN1/C(=C/c2ccc3ccc(C)cc3[n+]2CC)Sc2ccccc21 -3.68%, O=C(Nc1cccc(-c2ccc(N3CCOCC3)nn2)c1)c1ccccc1 -0.34%, O=P(c1ccccc1)(c1ccccc1)c1cc(S(=O)(=O)O)ccc1O -2.57%, CCN1/C(=C/C(C)=C/c2sc3ccccc3[n+]2CC)Sc2ccccc21 17.1%, COc1ccc(S(=O)(=O)NCC(c2ccc(F)cc2)N2CCN(C)CC2)cc1 (stereo unspecified) -4.14%, O=C(CCS(=O)(=O)c1ccc(Br)cc1)NC1CCCC1 49.7%, COC(=O)c1ccc(NC(=O)CCS(=O)(=O)c2ccc(Br)cc2)cc1 76.5%
